# Experimental data from ChEMBL document CHEMBL4513145, “CO-ADD screening of Biotechnology Research Centre (C.R.B.t) (Algeria) compounds”.
# Where “and” joins values, the source holds several entries; their conditions need not be identical. Equal values may be shown once. Entries with a potency or affinity are not part of this list.
# System: Staphylococcus aureus
# Details: Concentration 32 ug.mL-1; ASSAY_TEST Inhibition of Bacterial Growth; detection method Absorption (OD600); MEDIA CAMHB; plate type 384well; NBS; CORNING #3640; time 18 hr
row,Compound,Inhibition
1,CCCCCCCC1CN(S(=O)(=O)c2ccc(C)cc2)N(S(=O)(=O)c2ccc(C)cc2)C1O (stereo not given),7.71%
2,CC1C(O)N(C(=O)OC(C)(C)C)N(S(=O)(=O)c2ccc([N+](=O)[O-])cc2)C1C (stereo not given),14.48%
3,CCCCCCCC1CN(S(=O)(=O)c2ccc(C)cc2)N(C(=O)OC(C)(C)C)C1=O (stereo not given),0.71%
4,O=C(OCc1ccccc1)N1CC(Cc2ccccc2)C(O)O1 (stereo not given),13.58%
5,CC1CN(C(=O)OCc2ccccc2)OC1O (stereo not given),2.79%
6,CCCCCCCC1CN(S(=O)(=O)c2ccc(C)cc2)N(C(=O)OC(C)(C)C)C1O (stereo not given),6.71%
7,O=C(OCc1ccccc1)N1OC(O)C2CCCCC21 (stereo not given),6.89%
8,CC1CN(S(=O)(=O)c2ccc([N+](=O)[O-])cc2)N(C(=O)OC(C)(C)C)C1O (stereo not given),60.53%
9,CC(C)(C)OC(=O)N1C(O)C2CCCC2N1S(=O)(=O)c1ccc([N+](=O)[O-])cc1 (stereo not given),-6.71%

# Same assay, conditions: Concentration 32 ug.mL-1; ASSAY_TEST Inhibition of Bacterial Growth; detection method Absorption (OD600); MEDIA CAMHB; plate type 384well; NBS; CORNING #3640; time 18 hr, 32 ug/mL
row,Compound,Inhibition
1,CC(C)(C)OC(=O)N1C(O)C(Cc2ccccc2)CN1S(=O)(=O)c1ccc([N+](=O)[O-])cc1 (stereo not given),11.9% and 5.44% and 15.35%
2,CC1CN(S(=O)(=O)c2ccc([N+](=O)[O-])cc2)N(C(=O)OC(C)(C)C)C1=O (stereo not given),12.53% and 22.23% and 12.31%
3,O=C1ON(C(=O)OCc2ccccc2)CC1Cc1ccccc1 (stereo not given),5.51% and 8.05%
4,Cc1ccc(S(=O)(=O)N2CC(Cc3ccccc3)C(=O)N2S(=O)(=O)c2ccc(C)cc2)cc1 (stereo not given),-1.12% and 2.54%
5,CC1CN(C(=O)OCc2ccccc2)OC1=O (stereo not given),5.54% and 4.49% and 4.77%
6,Cc1ccc(S(=O)(=O)N2CC(C)C(=O)N2S(=O)(=O)c2ccc(C)cc2)cc1 (stereo not given),12.43% and 4.65%
7,CC(C)(C)OC(=O)N1C(=O)C(Cc2ccccc2)CN1S(=O)(=O)c1ccc([N+](=O)[O-])cc1 (stereo not given),9.07% and 7.14% and -8.81%

# System: Escherichia coli
# Details: Concentration 32 ug.mL-1; ASSAY_TEST Inhibition of Bacterial Growth; detection method Absorption (OD600); MEDIA CAMHB; plate type 384well; NBS; CORNING #3640; time 18 hr
row,Compound,Inhibition
1,CCCCCCCC1CN(S(=O)(=O)c2ccc(C)cc2)N(S(=O)(=O)c2ccc(C)cc2)C1O (stereo not given),-1.55%
2,CC1C(O)N(C(=O)OC(C)(C)C)N(S(=O)(=O)c2ccc([N+](=O)[O-])cc2)C1C (stereo not given),-1.81%
3,CCCCCCCC1CN(S(=O)(=O)c2ccc(C)cc2)N(C(=O)OC(C)(C)C)C1=O (stereo not given),-11.74%
4,O=C(OCc1ccccc1)N1CC(Cc2ccccc2)C(O)O1 (stereo not given),-3.12%
5,CC1CN(C(=O)OCc2ccccc2)OC1O (stereo not given),-4.78%
6,CCCCCCCC1CN(S(=O)(=O)c2ccc(C)cc2)N(C(=O)OC(C)(C)C)C1O (stereo not given),-7.16%
7,O=C(OCc1ccccc1)N1OC(O)C2CCCCC21 (stereo not given),-5.21%
8,CC1CN(S(=O)(=O)c2ccc([N+](=O)[O-])cc2)N(C(=O)OC(C)(C)C)C1O (stereo not given),-0.56%
9,CC(C)(C)OC(=O)N1C(O)C2CCCC2N1S(=O)(=O)c1ccc([N+](=O)[O-])cc1 (stereo not given),-4.07%
